# Source: PubChem BioAssay (National Center for Advancing Translational Sciences (NCATS))
# nsP2pro inh: Primary qHTS for inhibitors of NSP2Pro chikungunya virus (CHIKV); Potency, µM (series often up to 24.9 µM), most hits filed as inhibitors; AID 1964107, 2024; FRET peptide cleavage, nsP2pro, fluorescence 1 h; actives 1.1% (n = 31,000); further: nearly all actives have a fitted effect of over 60% in size
#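 FRET cleavage of 2.5 uM peptide 2 by 150 nM CHIKV protease domain at pH 8.0 (Tris, Tween 20). Compounds at 7 concentrations (up to 25 uM) preincubated 15 min. Fluorescence read after 1 h at room temperature.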
# CHIKV nsP2 cell: Secondary cell base assay for inhibitors of NSP2Pro Chikungunya virus (CHIKV). shares compounds with nsP2pro inh. cell-based CHIKV nsP2 protease reporter assay. Potency, µM (highest dose often 51.1 µM), most hits filed as inhibitors. actives 10% (n = 450). AID 1964100, 2024; further: nearly all actives have a fitted effect of over 70% in size
# Target sequence (Q8JUX6 220-798 limits assumed): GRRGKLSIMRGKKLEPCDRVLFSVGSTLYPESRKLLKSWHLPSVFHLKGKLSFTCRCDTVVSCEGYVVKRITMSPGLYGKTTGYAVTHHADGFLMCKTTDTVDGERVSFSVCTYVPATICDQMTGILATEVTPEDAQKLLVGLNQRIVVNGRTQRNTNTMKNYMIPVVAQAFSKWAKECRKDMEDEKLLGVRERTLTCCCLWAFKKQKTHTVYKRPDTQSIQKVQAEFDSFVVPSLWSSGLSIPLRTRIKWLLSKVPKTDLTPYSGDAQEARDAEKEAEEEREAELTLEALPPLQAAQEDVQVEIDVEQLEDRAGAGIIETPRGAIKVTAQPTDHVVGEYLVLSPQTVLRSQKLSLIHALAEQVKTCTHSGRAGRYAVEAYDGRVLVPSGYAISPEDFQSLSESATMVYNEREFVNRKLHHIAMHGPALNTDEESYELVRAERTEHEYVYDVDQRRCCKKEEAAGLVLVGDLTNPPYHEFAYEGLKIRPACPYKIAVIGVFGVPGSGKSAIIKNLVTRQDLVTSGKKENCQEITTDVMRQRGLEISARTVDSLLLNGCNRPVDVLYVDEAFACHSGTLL
# NSP2 full ctr: Selectivity profile for inhibitors of NSP2Pro chikungunya virus (CHIKV): Full length NSP2 enzyme counterscreen (CHIKV-NSP2); shares compounds with nsP2pro inh; Full-length CHIKV NSP2 protease enzymatic counterscreen; actives 39% (n = 410); AID 1964101, 2024; Potency, µM (doses to about 50.7 µM), most hits filed as inhibitors; further: nearly all actives have a fitted effect of over 65% in size
# Furin counterscr: Selectivity profile for inhibitors of NSP2Pro chikungunya virus (CHIKV): Human furin counterscreen. Potency, µM (titrated, usually from 50.6 µM), most hits filed as inhibitors. shares compounds with nsP2pro inh. Recombinant human furin enzymatic counterscreen, fluorogenic substrate. actives 6% (n = 410)
# NS23 peptide cs: Selectivity profile for inhibitors of NSP2Pro chikungunya virus (CHIKV): Endogenous NS2/3 peptide Counterscreen | AID 1964103, 2024 | actives 34% (n = 410) | Purified CHIKV nsP2 protease, endogenous NS2/3 peptide cleavage | Potency, µM (top dose mostly 51 µM), most hits filed as inhibitors | shares compounds with nsP2pro inh; further: nearly all actives have a fitted effect of over 55% in size
# Papain cs: Selectivity profile for inhibitors of NSP2Pro chikungunya virus (CHIKV): Papain Counterscreen | Potency, µM (titrated, usually from 51 µM), actives largely listed as inhibitors | shares compounds with nsP2pro inh | actives 5% (n = 410) | purified papain protease activity, enzymatic inhibition
# nsP2pro confirm: Confirmatory qHTS for inhibitors of NSP2Pro chikungunya virus (CHIKV) | shares compounds with nsP2pro inh | CHIKV nsP2 protease enzymatic activity, qHTS | Potency, µM (highest dose often 25.5 µM), actives largely listed as inhibitors | actives 43% (n = 410); further: nearly all actives have a fitted effect of over 75% in size
# HCV NS3 counter: Selectivity profile for inhibitors of NSP2Pro chikungunya virus (CHIKV): NS34A-HCV Counterscreen; Potency, µM (top dose mostly 50.9 µM), hits mostly inhibitors; shares compounds with nsP2pro inh; HCV NS3/4A protease biochemical counterscreen; actives 20% (n = 410); further: nearly all actives have a fitted effect of over 55% in size
# A number is an active result; – = inactive; ? = inconclusive; [ ] = remark or other dose. Shown is part of a subset that was picked to be rich in hits. The call rests on the fitted dose curve.
SMILES,nsP2pro inh,others
CC(C)(C)NCc1cc(Nc2ccnc3cc(Cl)ccc23)c2c(c1O)CCCC2,–[0.199 µM],
Cc1nn(-c2ccc(F)cc2)c(C)c1[C@@H]1C=C[C@@H](NCc2ccc(C(C)C)cc2)C1,–,
O=C1NCCOCCN(C(=O)Nc2ccc3c(c2)OCCO3)[C@@H]2CCCC[C@H]12,–,
CC1(C)O[C@H]2CC(=O)OC[C@]23[C@H]2CC[C@@]4(C)[C@H](c5ccoc5)OC(=O)[C@H]5O[C@]54[C@]2(C)C(=O)C[C@@H]13,–,
O=C(Nc1nc(-c2ccccc2)cs1)c1ccncc1NS(=O)(=O)c1ccccc1,–,
O=S(=O)(Nc1ccc(O)c2ncccc12)c1ccccc1F,–,
O=C1CC2(CCN(S(=O)(=O)c3cccs3)CC2)Oc2ccccc21,–,
Oc1ccc(CNc2ccccc2F)c2cccnc12,3.1µM,CHIKV nsP2 cell=–;NSP2 full ctr=15µM;Furin counterscr=–;NS23 peptide cs=11µM;Papain cs=–;nsP2pro confirm=1.9µM;HCV NS3 counter=–
Nc1nc2c(s1)CCN(Cc1ccc(Cl)cc1)CC2,8.8µM,CHIKV nsP2 cell=–;NSP2 full ctr=–;Furin counterscr=–;NS23 peptide cs=–;Papain cs=–;nsP2pro confirm=?;HCV NS3 counter=–
O=S(=O)(Nc1ccccc1)c1ccc(NCc2cccc(Cl)c2O)cc1,–,
Cc1ccc(-c2cc3n(n2)CCCN(C(=O)CCc2cc(Cl)no2)C3)o1,8.9µM,CHIKV nsP2 cell=–;NSP2 full ctr=–;Furin counterscr=–;NS23 peptide cs=?;Papain cs=–;nsP2pro confirm=?;HCV NS3 counter=–
Oc1cc2c(cc1CN1CCN(c3ncccn3)CC1)OCO2,10µM,CHIKV nsP2 cell=–;NSP2 full ctr=?;Furin counterscr=–;NS23 peptide cs=16µM;Papain cs=–;nsP2pro confirm=7.1µM;HCV NS3 counter=?
O=C(O)Cc1cccn1-c1ccc(Cl)cc1,4.47µM,
COc1ccc(-n2c(C)cc(-c3nnc4n3CCCCC4)c2C)cc1,–,
CN1CCCC1c1nc(C2CN(S(=O)(=O)c3ccc(C#N)cc3)C2)no1 (stereo not drawn),–,
Cc1cc(C)cc(-c2ccc(CN3CCCC(N[S+](=O)([O-])c4cccs4)C3)cc2)c1 (stereo not drawn),–,
Cc1ccc(-n2nc(C)c([C@@H]3C=C[C@@H](NCc4ccc(F)cc4)C3)c2C)cc1Cl,–,
O=C(OCC#CCSc1nnc(-c2ccc3ccccc3c2)o1)c1ccsc1,–,
O=C(NCC(=O)N1CCCC1)Nc1ccc2cnccc2c1,–,
Cc1ccc(-c2ccc(=O)n(CC(=O)NCc3ncc[nH]3)n2)cc1,–,
C[C@@]1(C(=O)O)CC[C@]2(C)CC[C@]3(C)C4=CC(=O)c5cc(O)c(O)cc5[C@]4(C)CC[C@@]3(C)[C@@H]2C1,–,
O=C(NCC1CN(C(=O)NC2CCCCC2)CC12CCCCC2)C1CC1 (stereo not drawn),–,
CN1CCN(CCCNC(=O)C2(CCO)CCN(Cc3ccccc3)C2)CC1 (stereo not drawn),–,
CCOc1ccc(S(=O)(=O)N2CCN(c3ccc(Cl)c(Cl)c3)CC2)c2ccccc12,–,
CC(=O)OC1CC(C(C)(C)O)OC2CCC3(C)OC4=C(C(=O)C=C5C(C)C(OC(C)=O)C6(C)C(C)OC546)C(O)C3C12C (stereo not drawn),–,
SMILES,nsP2pro inh,others
CC(=O)OCC(=O)C1(O)CCC2C3CCC4=CC(=O)CCC4(C)C3C(=O)CC21C (stereo not drawn),–,
COc1ccc(-n2nc(C)c([C@@H]3C=C[C@@H](NC(=S)NCC(C)C)C3)c2C)cc1,–,
O=C1c2cccnc2OC(COc2ccccc2)CN1Cc1cccs1 (stereo not drawn),–,
CC(CC12CCCN1C(=O)C1CCCN1C2=O)OC(N)=O (stereo not drawn),–,
CC1(C)NC2N(C1=O)c1ccccc1C2(O)CC(C(=O)O)n1cnc2ccccc2c1=O (stereo not drawn),–,
Cc1cccc(S(=O)(=O)Nc2cnccc2C(=O)Nc2nc(-c3ccccc3)cs2)c1,–,
COc1ccc(NC(=O)c2c(NC(=O)c3ccncc3)sc3c2CCC(C(C)(C)C)C3)cc1 (stereo not drawn),–,
CCNC(=O)N[C@@H]1C=C[C@@H](c2c(C)nn(-c3ccc(C(C)C)cc3)c2C)C1,–,
COCCNC(=O)CC[C@]12CC[C@](C)(O)C[C@H]1C(C)(C)C[C@@H]2NS(=O)(=O)c1ccc(C)cc1,–,
Cc1ccc(S(=O)(=O)Nc2cnccc2C(=O)Nc2nc(-c3ccccc3Cl)cs2)cc1,–,
CN1CCN(c2nc3c(c(=O)[nH]2)CCN(Cc2cccnc2)CC3)CC1,–,
Cc1cc(C(=O)N2CCC(OCCOc3ccc(F)cc3)CC2)nn1C,–,
FC(F)(F)c1ccccc1-c1nc(NCc2ccc(-c3ccc4c(c3)OCO4)cc2)c2ccccc2n1,–,
Cc1nn(-c2ccc(F)cc2)c(C)c1[C@@H]1C=C[C@@H](NC(=O)NC(C)C)C1,–,
Cc1cccc(-c2noc([C@@H]3Cc4nc[nH]c4CN3C(=O)NC3CCCCC3)n2)c1,0.631µM,CHIKV nsP2 cell=–;NSP2 full ctr=5.3µM;Furin counterscr=–;NS23 peptide cs=7.49µM;Papain cs=–;nsP2pro confirm=2.06µM;HCV NS3 counter=–
COc1cc(CC(=O)O)ccc1O,–,
CNCCN1CCC(OCc2ccccc2)CC1,–,
CNC(=O)c1cccc(-c2cnc(Nc3ccc(Cl)cn3)c3c2CCO3)c1,–,
CCOc1ccccc1NC(=O)C1=C(C)Nc2ncnn2C1c1sccc1C (stereo not drawn),–,
COc1ccc(CC(=O)N(C)C2CCc3nnc(C)n3CC2)cc1Cl (stereo not drawn),–,
O=C(NCCc1ccc(O)c(O)c1)c1cc2sccc2n1Cc1ccccc1,–,
COC(=O)/C=C/C12COC(C)(C)C1C(O)C(OC(C)=O)C1(C)C2CCC2(C)C(c3ccoc3)OC(=O)C3OC321 (stereo not drawn),?,CHIKV nsP2 cell=–;NSP2 full ctr=–;Furin counterscr=–;NS23 peptide cs=–;Papain cs=–;nsP2pro confirm=–;HCV NS3 counter=–
CC1CCC(=O)CC(O)C(O)CC(=O)O1 (stereo not drawn),?,CHIKV nsP2 cell=–;NSP2 full ctr=–;Furin counterscr=–;NS23 peptide cs=–;Papain cs=–;nsP2pro confirm=–;HCV NS3 counter=–
C/C=C/C=C/C=C/C(=O)N(C)C(C(=O)NC(C)C(=O)N1CCCC1C(N)=O)C(C)C (stereo not drawn),–,
